9 compounds from PubChem BioAssay can be followed below.

The nature of assay [1]: reducers of endogenous Her2 protein level, primary screen, SKBR3 breast tumor cells, AlphaScreen, ATP viability (AID 461;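 active means Her2 level under about 52% in both replicate screens, with viability over 70% of control, limit read from the data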;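 on Her2 level: lower value means less Her2 protein in the cells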;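 on viability: percent of carrier control wells set as 100% viability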). The settings on record: 18-24 h, measured here: SKBR3 viability, ATP luminescence, at 10 µM. (Alpha assays give light when donor and acceptor beads are brought close together.)
The target of assay [2] is Receptor tyrosine-protein kinase erbB-2 (Homo sapiens) (UniProt P04626). Described as above. To be noted: 18-24 h, at 10 µM, stronger effect = lower value.
Sequence of Receptor tyrosine-protein kinase erbB-2 (Homo sapiens) (P04626 whole entry, looked up): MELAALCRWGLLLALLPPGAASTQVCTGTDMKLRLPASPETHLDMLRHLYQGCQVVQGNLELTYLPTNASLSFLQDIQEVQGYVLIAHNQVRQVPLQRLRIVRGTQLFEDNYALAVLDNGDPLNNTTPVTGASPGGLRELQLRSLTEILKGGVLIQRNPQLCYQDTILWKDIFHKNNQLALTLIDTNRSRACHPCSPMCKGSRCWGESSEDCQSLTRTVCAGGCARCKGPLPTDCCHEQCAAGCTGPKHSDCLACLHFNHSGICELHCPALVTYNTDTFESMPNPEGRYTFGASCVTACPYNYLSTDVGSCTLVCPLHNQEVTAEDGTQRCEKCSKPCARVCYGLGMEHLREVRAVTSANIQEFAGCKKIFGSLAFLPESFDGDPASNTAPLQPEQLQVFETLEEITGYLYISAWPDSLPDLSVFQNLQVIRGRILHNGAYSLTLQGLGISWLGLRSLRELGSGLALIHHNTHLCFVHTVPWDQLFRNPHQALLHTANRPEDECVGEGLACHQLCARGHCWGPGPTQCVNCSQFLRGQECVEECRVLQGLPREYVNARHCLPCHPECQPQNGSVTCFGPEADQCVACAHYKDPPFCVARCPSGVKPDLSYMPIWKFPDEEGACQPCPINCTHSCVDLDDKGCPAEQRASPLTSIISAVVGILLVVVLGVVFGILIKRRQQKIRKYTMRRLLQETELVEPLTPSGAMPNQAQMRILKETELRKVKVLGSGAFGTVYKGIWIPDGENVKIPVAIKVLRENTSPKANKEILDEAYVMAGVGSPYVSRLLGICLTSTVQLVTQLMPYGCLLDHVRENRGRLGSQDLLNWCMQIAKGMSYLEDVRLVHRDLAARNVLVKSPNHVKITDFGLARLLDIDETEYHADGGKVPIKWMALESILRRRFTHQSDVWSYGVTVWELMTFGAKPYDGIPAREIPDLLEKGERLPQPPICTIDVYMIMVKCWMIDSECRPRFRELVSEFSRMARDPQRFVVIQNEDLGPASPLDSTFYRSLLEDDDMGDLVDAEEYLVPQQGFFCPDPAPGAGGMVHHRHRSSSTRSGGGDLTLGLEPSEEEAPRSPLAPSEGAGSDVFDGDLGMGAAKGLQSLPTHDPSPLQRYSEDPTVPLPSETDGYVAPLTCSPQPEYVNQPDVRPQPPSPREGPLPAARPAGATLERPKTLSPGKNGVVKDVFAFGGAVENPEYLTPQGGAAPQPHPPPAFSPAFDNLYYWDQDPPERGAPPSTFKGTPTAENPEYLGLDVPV
Assay [3] is described as follows: SK-BR-3 cell growth inhibitors, pilot screen, 24 h, human (AID 572;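 active means viability at or below 10% of carrier control in both of two separate runs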;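 further: compound exposure lasted between 18 and 24 h rather than exactly 24 h; 100% = carrier-treated control wells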). To be noted: SK-BR-3 viability, CellTiter-Glo luminescence, at 10 µM, stronger effect = lower value. (ATP-based viability assays read luminescence as a measure of living cells.)
Assay [4] in a line: HUVEC growth inhibition – cell-based, human, primary screen (AID 575).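 Further: 100% = median of untreated cell wells with 0.1% DMSO on each plate.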 The settings on record: HUVEC proliferation, CellTiter-Glo luminescence, 72 h; at 10 µM; stronger effect = lower value.
A short description of assay [5]: growth inhibitors of H69AR lung tumor, primary screen, human, duplicate replicates (AID 580;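 active means viability at or under a set limit in both replicates, limit being median viability minus 3 SD, cut at about 48% in these data, passing the limit was not always enough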;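 further: 100% = mean luminescence of untreated wells and 0% = no signal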). To be noted: H69AR lung tumor cells viability, ATP luminescence, 72 h; at 10 µM; stronger effect = lower value.
A short description of assay [6]: reversal of MRP1-mediated doxorubicin resistance, pilot screen, H69AR cells, doxorubicin co-treatment (AID 601;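 active means viability loss from added drug above about 55%, and viability with drug at most 40%, in both replicates, limit read from the data, passing the limit was not always enough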). The settings on record: CellTiter-Glo, 72 h, at 10 µM; for differential viability (reversal): stronger effect = higher value.
Assay [7] in a line: 384-well plate pilot, post-Golgi transport modulator project, inhibition of yeast transport mutant growth (AID 636; in the data active means inhibition above about 31%). To be noted: absorbance 615 nm, about 18 h, stronger effect = higher value.
Assay [8] can be described thus: growth suppression of yeast trafficking mutant, preliminary HTS, modulators of trafficking downstream of Golgi apparatus project, 1536-format plate, OD 615 nm (AID 637; in the data active means inhibition above about 30%). To be noted: yeast transport mutant growth, absorbance 615 nm, 18 h; stronger effect = higher value.
The nature of assay [9]: OD615 S. cerevisiae growth inhibition, permissive medium, pilot counter-assay, permissive growth control for S. cerevisiae lifespan shortening project (AID 705;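 active means growth inhibition above 25% in both replicates, a cutoff set 3 SD above the mean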). To be noted: OD615, 24 h, at 10 µM, stronger effect = higher value.
Assay [10] in a line: Restrictive medium S. cerevisiae growth inhibition, OD615, pilot screen of yeast lifespan reduction project, restrictive growth control (AID 706;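 active means growth inhibition above a set limit, 3 SD over mean compound inhibition, in both replicates, cut at about 43% in these data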;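 further: modified DeaD lifespan yeast strain shifted to restrictive glucose medium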). The settings on record: OD615, 48 h, at 10 µM, stronger effect = higher value.
A short description of assay [11]: viability gain of MRP-1-high H69AR cells under doxorubicin, pilot screen, MRP-1 activator project, CellTiter-Glo, duplicate (AID 807;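 active means viability increase at or above a cutoff of the median across tested compounds plus 3 SD, cut at about 8.5% in these data, passing the limit was not always enough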;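 further: compound pretreatment 18-22 h then 72 h combined with doxorubicin; 0% = doxorubicin alone and 100% = vehicle without doxorubicin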). To be noted: H69AR viability with doxorubicin, CellTiter-Glo luminescence; at 10 µM; stronger effect = higher value.
Assay [12] can be described thus: growth suppression of beta-catenin knockout HCT116, pilot screen, human colon tumor cells (AID 823;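 active means cell viability at or below a set limit in both duplicate runs, the limit being the all-compound median minus 4 SD, cut at about 23% in these data, passing the limit was not always enough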;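 further: 0% = wells killed by 20 µM Hyamine and 100% = untreated DMSO cell wells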). The settings on record: CellTiter-Glo, 60 h, at 10 µM, stronger effect = lower value.
Assay [13] in a line: growth suppression of PTEN-deleted HCT116, pilot screen, cell-based, HCT116 clonal line, CellTiter-Glo (AID 824;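 active means viability at or below 27.92% in each of two runs, the all-compound median minus 4 SD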;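 further: 0% = 20 µM Hyamine control and 100% = vehicle cell control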). The settings on record: 60 h, at 10 µM, stronger effect = lower value.
Assay [14] in a line: inhibitors of the yeast RAM network, pilot screen, dse1pr::URA3 reporter, 5-FOA selection (AID 869;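 active means inhibition over a set limit, the all-compound mean plus 3 SD, in both replicate runs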;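 further: 0% = DMSO wells with no growth and 100% = 10 µM 1-NA-PP1 with full growth; RAM network block rescues cells from 5-FOA so hits raise OD615 growth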). To be noted: S. cerevisiae dse1pr::URA3 5-FOA growth, OD615, 2 d; at 10 µM; stronger effect = higher value; strain carries analog-sensitive mutant Cbk1 kinase.
Assay [15] is described as follows: RAM signaling pathway blockade in yeast – S. cerevisiae, Pdr1DBD-CYC8 efflux-inhibited sensitized strain, primary screen (AID 1298;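 active means RAM network inhibition above 8.4% in each of two replicates, 3 SD over the compound average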;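 further: 0% = DMSO untreated cells without growth and 100% = 10 µM 1-NA-PP1 full growth; higher means more yeast growth rescued from 5-FOA killing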). The settings on record: S. cerevisiae cbk1-as DSE1-URA3 strain, 5-FOA growth OD615, 2 d; at 50 µM; stronger effect = higher value.
[16] abbreviates: H69AR cells + 2 uM doxorubicin, measured here: viability with 2 uM doxorubicin, stronger effect = lower value.
Where [17] appears, read: H69AR cells, compound alone cytotoxicity.

SMILES strings stand for the structures. Inconclusive results are not listed. Activity calls are given as the source filed them.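 How the source made its calls, unless noted: active means viability at or below 30% in both replicate assays; inconclusive means viability at or below 30% in just one of the two assays; inactive means the rest.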

Usually viability stands for a read-out of living cells in per cent, often relative to untreated cells. In general, inhibition refers to the drop in the measured response relative to a control, in per cent. Take `Cc1noc(/C=C/N(C)C)c1S(=O)(=O)N1CCCC(C(=O)NCCC2=CCCCC2)C1` (stereo not drawn): the viability was 94.5% in assay [1]; 94.5% (inactive) in [3]; 79.7% (inactive) in assay [4]; 104% (inactive) in assay [5]; 88.7% in [6] (setting [16]); 104% in assay [6] (setting [17]). Further, the viability in assay [12] is 92.1% (inactive); in [13], 72.8% (inactive). The Her2 level in [2] is 79% (inactive). Moreover, the differential viability (reversal) in assay [6] (H69AR cells + 2 uM doxorubicin) is 15.8% (inactive). Besides, the inhibition in assay [7] was -1.87% (inactive); in assay [8] it was -1.31% (inactive); in [14], 1.23% (inactive). Further, the growth inhibition was -0.38% (inactive) in assay [9] and -11.2% (inactive) in assay [10]. Besides, the viability increase in assay [11] was 2.75% (inactive). For the same compound, the RAM network inhibition in assay [15] was 6.39% (inactive).
Regarding `COCCOC(=O)C1=C(C)N=c2s/c(=C\c3cccs3)c(=O)n2C1c1cccs1` (stereo not drawn), the viability in [1] was 91.5%; in assay [3] it was 91.5% (inactive); in assay [4] it was 82.4% (inactive); in assay [5], 71.9% (inactive); in [6] (setting [16]), 75.9%; in assay [6] (setting [17]), 71.9%. Also, the viability in assay [12] is 86.3% (inactive); in assay [13] it was 82.7% (inactive). Besides, the Her2 level in [2] was 77% (inactive). The differential viability (reversal) in assay [6] (H69AR cells + 2 uM doxorubicin) is -4.05% (inactive). The inhibition in assay [7] was -6.89% (inactive); in assay [8], -8.17% (inactive); in assay [14], 2.83% (inactive). For the same compound, the figures for the growth inhibition in assay [9] and in assay [10] were -9.14% (inactive) and 1.78% (inactive), respectively. For the same compound, the viability increase in assay [11] is -0.91% (inactive). Moreover, the RAM network inhibition in assay [15] is 6.91% (inactive).
As for `Cc1ccc(C(C)C)c(OCCCN2CC(C)OC(C)C2)c1` (stereo not drawn), the viability was 98.5% in assay [1]; 98.5% (inactive) in [3]; 101% (inactive) in assay [4]; 89.4% (inactive) in assay [5]; 99% in [6] (setting [16]); 89.4% in assay [6] (setting [17]). The figures for the viability in [12] and in [13] were 78.5% (inactive) and 89.3% (inactive), respectively. Besides, in assay [2], the Her2 level was 85% (inactive). Besides, the differential viability (reversal) in assay [6] (H69AR cells + 2 uM doxorubicin) is -9.6% (inactive). The inhibition is 75.4% (active) in assay [7], 27.7% (inactive) in assay [8] and 0.705% (inactive) in assay [14]. Also, the growth inhibition in assay [9] is -7.86% (inactive); in [10], -13.4% (inactive). Besides, the viability increase in assay [11] is -2.59% (inactive). The RAM network inhibition in assay [15] is 1.47% (inactive).
`COc1ccc(OC)c(NC(=O)CSc2nnc(Cc3cccn3C)n2-c2ccc(F)cc2)c1`: the viability was 81% in assay [1]; 81% (inactive) in assay [3]; 62.7% (inactive) in assay [4]; 85.6% (inactive) in assay [5]; 77.9% in [6] (setting [16]); 85.6% in assay [6] (setting [17]). Further, the viability in assay [12] is 97.1% (inactive); in assay [13], 92% (inactive). In addition, the Her2 level in assay [2] is 90% (inactive). The differential viability (reversal) in assay [6] (H69AR cells + 2 uM doxorubicin) is 7.76% (inactive). The inhibition was 3.59% (inactive) in [7], 0% (inactive) in [8] and -0.57% (inactive) in [14]. Moreover, the growth inhibition in [9] is 4.57% (inactive); in assay [10] it was 16.1% (inactive). Besides, the viability increase in assay [11] was -5.9% (inactive). For the same compound, the RAM network inhibition in assay [15] is 2.89% (inactive).
As to `CCn1cc(C(=O)NCC2CCCO2)c(=O)c2cc(S(=O)(=O)N(C)C)ccc21` (stereo not drawn), the viability in [1] was 85.5%; in assay [3], 85.5% (inactive); in [4], 105% (inactive); in assay [5], 88.6% (inactive); in assay [6] (setting [16]) it was 83.1%; in [6] (setting [17]) it was 88.6%. Also, the viability is 101% (inactive) in assay [12] and 94.9% (inactive) in assay [13]. Also, the Her2 level in assay [2] is 113% (inactive). Further, the differential viability (reversal) in assay [6] (H69AR cells + 2 uM doxorubicin) is 5.47% (inactive). Further, the results for the inhibition in assay [7], in [8] and in assay [14] were -0.13% (inactive), -3.83% (inactive) and 2.33% (inactive), respectively. Further, the figures for the growth inhibition in [9] and in assay [10] were -1.35% (inactive) and 1.3% (inactive), respectively. Also, the viability increase in [11] is -0.77% (inactive). The RAM network inhibition in assay [15] is 1.14% (inactive).
Consider `COc1cc(NC(=O)c2nccnc2C(=O)O)cc(OC)c1`, for which the viability in assay [1] is 98%; in [3], 98% (inactive); in assay [4] it was 95.7% (inactive); in assay [5], 109% (inactive); in assay [6] (setting [16]), 90.6%; in assay [6] (setting [17]) it was 109%. Moreover, the viability was 96.1% (inactive) in assay [12] and 95% (inactive) in [13]. Further, the Her2 level in assay [2] is 107% (inactive). Besides, the differential viability (reversal) in [6] (H69AR cells + 2 uM doxorubicin) was 18.3% (inactive). Further, the inhibition in assay [7] was -7.6% (inactive); in assay [8] it was -2.3% (inactive); in assay [14], 2.17% (inactive). For the same compound, the growth inhibition in assay [9] is -8.21% (inactive); in assay [10], -1.48% (inactive). Moreover, the viability increase in [11] was -1.6% (inactive). In addition, in assay [15], the RAM network inhibition is -0.31% (inactive).
Take `Cn1c(C(=O)NCC2CCCO2)cc2c(=O)n(C)c3ccccc3c21` (stereo not drawn): the viability is 95% in assay [1]; 95% (inactive) in assay [3]; 84.8% (inactive) in [4]; 83.6% (inactive) in assay [5]; 75.1% in [6] (setting [16]); 83.6% in [6] (setting [17]). In addition, the viability in assay [12] is 92.9% (inactive); in assay [13] it was 90.7% (inactive). The Her2 level in assay [2] is 89% (inactive). In assay [6] (H69AR cells + 2 uM doxorubicin), the differential viability (reversal) is 8.52% (inactive). Further, the inhibition is -2.31% (inactive) in [7], 2.17% (inactive) in [8] and 2.33% (inactive) in assay [14]. The growth inhibition was -6.67% (inactive) in assay [9] and 12.4% (inactive) in assay [10]. The viability increase in [11] was -4.43% (inactive). Further, the RAM network inhibition in [15] was 0.71% (inactive).
As for `CC(=O)NC(C)c1nc2ccccc2n1C(C)C` (stereo not drawn), the viability is 90% in assay [1]; 90% (inactive) in assay [3]; 88.1% (inactive) in assay [4]; 93.9% (inactive) in [5]; 81.5% in assay [6] (setting [16]); 93.9% in [6] (setting [17]). For the same compound, the figures for the viability in [12] and in assay [13] were 84.8% (inactive) and 90% (inactive), respectively. For the same compound, the Her2 level in assay [2] was 106% (inactive). In addition, the differential viability (reversal) in assay [6] (H69AR cells + 2 uM doxorubicin) was 12.4% (inactive). Besides, the inhibition in [7] is -2.8% (inactive); in assay [8], -2% (inactive); in assay [14], 3.16% (inactive). In addition, the growth inhibition in [9] is -5.54% (inactive); in [10], -15.8% (inactive). Also, the viability increase in [11] is -2.65% (inactive). Moreover, the RAM network inhibition in [15] is -0.31% (inactive).
Regarding `CC1CCN(C(=O)CSCC(=O)Nc2nc(-c3cccs3)cs2)CC1`, the viability in assay [1] was 86%; in assay [3], 86% (inactive); in [4], 67% (inactive); in assay [5], 91.1% (inactive); in [6] (setting [16]), 86.6%; in assay [6] (setting [17]), 91.1%. The viability in assay [12] is 100% (inactive); in assay [13], 92.1% (inactive). Also, in [2], the Her2 level is 80.5% (inactive). The differential viability (reversal) in assay [6] (H69AR cells + 2 uM doxorubicin) was 4.54% (inactive). For the same compound, the figures for the inhibition in assay [7], in assay [8] and in [14] were -1.33% (inactive), -1.15% (inactive) and 0.24% (inactive), respectively. Besides, the growth inhibition in assay [9] was 1.36% (inactive); in assay [10], -5.56% (inactive). Also, in assay [11], the viability increase is -4.14% (inactive). For the same compound, the RAM network inhibition in assay [15] was -0.16% (inactive).
